KB-3-1 tox: kills parental KB-3-1 adenocarcinoma cells; 1.4% of 400,000 active; KB-3-1 viability, CellTiter-Glo ATP luminescence, 72 h; Potency, µM (series often up to 46.1 µM), hits mostly cytotoxic; AID 1347075; also: % is scaled to controls: 0 for no effect and ±100 for the full control effect; nearly all actives have a fitted effect of over 60% in size
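72 h, 37 °C compound treatment of KB-3-1 parental cells; CellTiter-Glo added, 10 min, luminescence read. Data corrected against DMSO-only plates and normalized before curve fitting.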
SW480 rereplic: induces DNA re-replication in SW480 colon adenocarcinoma cells; SW480 DNA re-replication, Hoechst DNA content imaging, 48 h; Potency, µM (titrated, usually from 46.1 µM), for inactives: at the top dose re-replication activation, hits mostly activators; 1.8% of 340,000 active; also: % of control where 0% means no effect; nearly all actives have a fitted effect of over 55% in size
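Hoechst fluorescence of nuclei (405 nm excitation, 500-530 nm emission) measured by plate-scanning imager after 48 hr compound exposure at 37 C; re-replication scored as increased number of nuclei with elevated intensity.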
KB-V1 cytotox: kills drug-selected multidrug resistant KB-V1 cells | KB-V1 MDR cells viability, CellTiter-Glo, 72 h | Potency, µM (doses to about 46.1 µM), hits mostly cytotoxic | 3.4% of 400,000 active | AID 1347076; also: % is scaled to controls: 0 for no effect and ±100 for the full control effect; nearly all actives have a fitted effect of over 60% in size
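KB-V1, DMEM (no phenol red) + 10% FBS; cpd pin-transferred, titration series; 72 h, 37 degrees C; CellTiter-Glo, luminescence. Data normalized, curve-fit.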
ELG1 repair inh: ELG1-dependent DNA repair inhibition | HEK293T ELG1-luciferase reporter, luminescence, 16 h; DNA damage induced by 5-fluorouridine | Potency, µM (top dose mostly 46.1 µM), for the others: at the top dose activity change, negative = inhibition, actives largely listed as inhibitors | 2.3% of 330,000 active | AID 504467; also: % is scaled to controls: 0 for no effect and ±100 for the full control effect; nearly all actives have a fitted effect of over 55% in size
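Luminescence from the luciferase reporter, measured 30 min after ONE-Glo reagent at room temperature, was the read-out. Beforehand, 2,000 cells per well were exposed for 16 hr at 37 °C to 5-fluorouridine together with compound or vehicle.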
MCF10A rereplic: DNA re-replication induction in MCF 10a cells; MCF 10A DNA re-replication, Hoechst nuclear intensity, 48 h; Potency, µM (series often up to 46.1 µM), inactives show top-dose activity, positive = re-replication, actives largely listed as activators; 2.9% of 350,000 active; also: % of control where 0% means no effect; nearly all actives have a fitted effect of over 50% in size
The depositor's hits bear a star. In the library only some 8.1% were active in any assay of this set; here they are far more common. Calls follow the shape of the dose curve; as a rule, active = well fitted curve in the direction sought with a large enough effect; inconclusive = small, poorly fitted or top-dose-only effect, or another doubt; inactive = no such curve, though single readings can be large; an effect the other way counts as inactive or inconclusive. Potency is read from the fitted curve at half-maximal effect.

Screening N#Cc1ccccc1Sc1ccccc1C(=O)NCC(c1ccco1)N1CCCC1 (stereo not given) returned KB-3-1 tox inactive, SW480 rereplic 3%, KB-V1 cytotox inconclusive, ELG1 repair inh 0% and MCF10A rereplic 11%.
Cc1cc(C)c(Cn2c(=O)n(-c3ccccc3Cl)c(=O)c3c(C)c(C(=O)N(C)C)sc32)c(C)c1 was read as KB-3-1 tox inactive and KB-V1 cytotox inactive.
For Cc1ccc(C)c(S(=O)(=O)N2CCN(C(=O)c3cc(-c4cccs4)nn3-c3ccccc3)CC2)c1 the results were KB-3-1 tox inconclusive, SW480 rereplic -1%, KB-V1 cytotox 6.5µM*, ELG1 repair inh inconclusive and MCF10A rereplic inconclusive.
O=C(Nc1nc(-c2ccco2)c(-c2ccco2)s1)c1c(F)cccc1Cl was read as KB-3-1 tox inactive, SW480 rereplic -1%, KB-V1 cytotox inactive, ELG1 repair inh 0% and MCF10A rereplic 20%.
Screening COc1ccc(C(=O)On2c(-c3ccc(Br)cc3)nc3ccccc3c2=O)cc1 returned KB-3-1 tox inconclusive, SW480 rereplic inconclusive, KB-V1 cytotox inconclusive, ELG1 repair inh inconclusive and MCF10A rereplic 9.2µM*.
Screening Cc1c(C(=O)OC2CCCCC2)[nH]c2c1C(=O)CC(c1ccccc1Cl)C2 (stereo not given) returned KB-3-1 tox 4.1µM* and KB-V1 cytotox inconclusive.
Screening Cc1cc(C)n2nc(CNC(=O)c3c(F)cccc3F)nc2n1 returned KB-3-1 tox inactive and KB-V1 cytotox inactive.
For O=C(NCc1cccnc1)C1CC(c2ccc(Cl)c(Cl)c2)=NO1 (stereo not given) the results were KB-3-1 tox inconclusive, SW480 rereplic 14%, KB-V1 cytotox inconclusive, ELG1 repair inh -14% and MCF10A rereplic 9.2µM*.
Screening CC1=NN(S(=O)(=O)c2ccc(C)cc2)C(=O)c2ccccc2O1 returned KB-3-1 tox inactive, SW480 rereplic 21%, KB-V1 cytotox inconclusive, ELG1 repair inh inconclusive and MCF10A rereplic 1%.
`C/C(Cl)=C\Cn1c(N2CCCC2)nc2c1c(=O)n(C)c(=O)n2C` gave KB-3-1 tox inactive, SW480 rereplic -4%, KB-V1 cytotox inactive, ELG1 repair inh -12% and MCF10A rereplic -7%.
For Cc1ccc(Nc2nc(N)nc(CN3CCN(Cc4ccc5c(c4)OCO5)CC3)n2)cc1 the results were KB-3-1 tox inactive, SW480 rereplic 1%, KB-V1 cytotox inconclusive, ELG1 repair inh inconclusive and MCF10A rereplic 4%.
For COc1cccc(CSC(C(=O)O)c2ccccc2)c1 (stereo not given) the results were KB-3-1 tox inactive and KB-V1 cytotox inactive.
For CCNC(=O)NS(=O)(=O)c1cnccc1Nc1cccc(Cl)c1 the results were KB-3-1 tox inactive, SW480 rereplic 29µM*, KB-V1 cytotox inactive, ELG1 repair inh -10% and MCF10A rereplic -6%.
`O=c1[nH]c2cc3c(cc2cc1CN(Cc1cccnc1)Cc1nnnn1Cc1ccco1)OCCO3` gave KB-3-1 tox inactive, SW480 rereplic 1%, KB-V1 cytotox inactive, ELG1 repair inh 23µM* and MCF10A rereplic 3%.
Screening CCOC(=O)c1c(SCCN2CCCCC2)n(-c2ccccc2)c(=S)n(-c2ccccc2)c1=O returned KB-3-1 tox inactive, SW480 rereplic 12µM*, KB-V1 cytotox inactive and MCF10A rereplic 9.2µM*.
For COC(=O)c1cc2oc3ccccc3c2n1CC(=O)Nc1ccc(C)cc1C the results were KB-3-1 tox inactive and KB-V1 cytotox inconclusive.
Screening COc1ccc(/C=N/NC(=O)c2cccnc2)cc1COc1ccc(NC(C)=O)cc1 returned KB-3-1 tox inactive, SW480 rereplic 8.2µM*, KB-V1 cytotox inconclusive, ELG1 repair inh -15% and MCF10A rereplic 4.1µM*.
Screening O=C(COc1ccc(/C=N/NC(=O)C(=O)N2CCCCCC2)cc1)Nc1ccccc1Cl returned KB-3-1 tox inactive, SW480 rereplic 2%, KB-V1 cytotox 18µM*, ELG1 repair inh 4% and MCF10A rereplic inconclusive.
For C=CCOc1ccccc1CNc1ccccc1C the results were KB-3-1 tox inactive, SW480 rereplic 8.2µM*, KB-V1 cytotox inactive, ELG1 repair inh 16% and MCF10A rereplic inconclusive.
Cc1ccc(Cl)cc1N1CCN(C(=O)Cn2ncc3c4ccccc4n(C)c3c2=O)CC1 was read as KB-3-1 tox inactive and KB-V1 cytotox inactive.
Screening O=C1NC(c2ccc(O)cc2)Nc2ccccc21 (stereo not given) returned KB-3-1 tox inconclusive, SW480 rereplic inconclusive, KB-V1 cytotox inconclusive, ELG1 repair inh 2% and MCF10A rereplic 12µM*.
Screening O=C(NCC(=O)N1CC=C(c2ccccc2)CC1)c1ccccc1Br returned KB-3-1 tox inconclusive, SW480 rereplic -26%, KB-V1 cytotox inconclusive, ELG1 repair inh -24% and MCF10A rereplic 8.2µM*.
O=C1C(=Cc2cccn2-c2ccccc2)C(=O)c2ccccc21 was read as KB-3-1 tox inactive, SW480 rereplic 18µM*, KB-V1 cytotox inactive, ELG1 repair inh inconclusive and MCF10A rereplic 9%.
`CCCCCOC(=O)Cn1c(=O)c2c(nc(N3CCOCC3)n2C)n(C)c1=O` gave KB-3-1 tox inactive, SW480 rereplic -17%, KB-V1 cytotox 16µM*, ELG1 repair inh inconclusive and MCF10A rereplic 20%.
COc1ccc(-c2nc(CC(=O)Nc3cccc(S(=O)(=O)NC4=NCCC4)c3)cs2)cc1 was read as KB-3-1 tox inconclusive, SW480 rereplic -3%, KB-V1 cytotox inconclusive, ELG1 repair inh -19% and MCF10A rereplic -4%.
Screening COc1ccc(C(=O)Nc2cccc(NC(=O)c3cccs3)c2)cc1OC returned KB-3-1 tox inactive, SW480 rereplic 2%, KB-V1 cytotox inactive, ELG1 repair inh 15µM* and MCF10A rereplic inconclusive.
`O=C(NCCC1=CCCCC1)c1c(O)nc2ccccn2c1=O` gave KB-3-1 tox inactive, SW480 rereplic 0%, KB-V1 cytotox inconclusive, ELG1 repair inh inconclusive and MCF10A rereplic -1%.
CCc1ccc2[nH]c3nc(C)cc(C)c3c(=O)c2c1 was read as KB-3-1 tox inactive, SW480 rereplic 8%, KB-V1 cytotox 6.5µM*, ELG1 repair inh inconclusive and MCF10A rereplic inconclusive.
For CCCC(=O)N1CCN(c2nc3ccc(Cl)cc3s2)CC1 the results were KB-3-1 tox 18µM*, SW480 rereplic 0%, KB-V1 cytotox inconclusive, ELG1 repair inh inconclusive and MCF10A rereplic inconclusive.
COC(=O)c1sc(NC(=O)CSc2nnc(C(C)C)n2C)nc1C was read as KB-3-1 tox inactive, SW480 rereplic -4%, KB-V1 cytotox inactive, ELG1 repair inh -18% and MCF10A rereplic -1%.
